# High-throughput results as filed in PubChem.
# DRD3 antagonist – qHTS of D3 Dopamine Receptor Antagonist: qHTS; D(3) dopamine receptor (Homo sapiens), P35462; max response, negative = inhibition, %; D3R cells, DiscoveRx beta-arrestin luminescence, antagonist mode; active compounds read low; hit rate 2.5% among 360,000; in the data active = max response below about -50%; inconclusive = no clear call, values can overlap the other calls
# Target sequence (P35462 whole entry, looked up): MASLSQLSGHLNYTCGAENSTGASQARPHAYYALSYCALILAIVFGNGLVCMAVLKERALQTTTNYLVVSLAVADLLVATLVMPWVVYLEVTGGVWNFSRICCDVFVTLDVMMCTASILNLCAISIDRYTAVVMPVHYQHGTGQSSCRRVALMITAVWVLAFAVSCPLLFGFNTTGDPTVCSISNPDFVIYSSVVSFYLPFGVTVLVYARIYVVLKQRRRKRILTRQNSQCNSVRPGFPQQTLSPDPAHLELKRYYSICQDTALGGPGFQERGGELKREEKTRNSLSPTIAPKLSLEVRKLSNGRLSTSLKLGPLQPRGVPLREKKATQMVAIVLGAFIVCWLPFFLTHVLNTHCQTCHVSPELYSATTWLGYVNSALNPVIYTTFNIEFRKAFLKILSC
#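 Cells plated overnight at 1500 cells/well, then exposed to library compounds with dopamine controls for 90 minutes at 37 degrees C. DiscoveRx reagent added for 30–60 minutes at room temperature; luminescence read, quantitative HTS format.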
# D1 antagonist – Antagonist of Human D 1 Dopamine Receptor: qHTS | D(1A) dopamine receptor (Homo sapiens), P21728 | HEK293 TREx D1 cells, calcium flux, dopamine EC80; active compounds read low | activity change, negative = inhibition, % at 10 µM | hit rate 3.2% among 360,000 | AID 504652, 2011; in the data active = activity change below about -30%
#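 After overnight tetracycline induction at 30 C, force-coupled D1 HEK293 cells took up a no-wash calcium dye at room temperature. Compounds were added and monitored 180 s, and the response to EC80 dopamine was then recorded.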
# D1 PAM – Potentiators of Human D1 Dopamine Receptor: qHTS. D(1A) dopamine receptor (Homo sapiens), P21728. HEK293 TREx D1 cells, calcium flux, dopamine EC20 potentiation. potentiation, % at 10 µM. hit rate 0.036% among 360,000. AID 504651, 2011; in the data active = potentiation above about 30%
# D3 ag – qHTS of D3 Dopamine Receptor Agonist: qHTS; D(3) dopamine receptor (Homo sapiens), P35462; D3R DiscoveRx beta-arrestin cells, luminescence, 90 min; max activation, %; hit rate 0.58% among 410,000; AID 652048, 2013; in the data active = max activation above about 30%
#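 Agonist-mode cell screen: cells plated at 1500/well and incubated overnight at 37 °C, then exposed to library compounds for 90 min at 37 °C. Detection reagent was added for 30–60 min at room temperature, and luminescence was read.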
# D1 ag – Allosteric Agonists of the Human D1 Dopamine Receptor: qHTS | D(1A) dopamine receptor (Homo sapiens), P21728 | HEK293 T-REx D1 cells, calcium flux, agonist mode | activation, % at 2 µM | hit rate 1% among 360,000; in the data active = activation above about 30%
#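 Inducible HEK293 T-REx D1 cells, force-coupled to calcium signalling, were plated at 4000 cells/well with tetracycline and held overnight at 30 C. After no-wash calcium dye loading, compound-evoked calcium rise over 180 s flagged agonists.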
# A number is an active result; . = inactive; ? = inconclusive; / = no result given. Shown are actives, neighbours in structure and some others; about 6.1% of the full set was active somewhere.
SMILES,DRD3 antagonist,D1 antagonist,D1 PAM,D3 ag,D1 ag
FC(F)(F)c1cnc(NNC(=S)Nc2ccccc2Cl)c(Cl)c1,-75.5,-33.4,.,.,.
NC(=O)CSC1=Nc2ccccc2C2=NC(c3ccccc3)C(=O)N12 (centres undefined),.,.,.,.,.
CCOC(=O)c1[nH]c(C)c(C)c1C,.,.,.,.,.
Cc1ccc(NC(=O)Cc2ccc(-n3c(C)nc4cccnc43)cc2)cc1C,/,.,.,.,.
CCn1cnc2c(Nc3ccc(CC(=O)N=C(N)N)cc3)nc(C#N)nc21,/,.,.,/,.
CCc1ccccc1OCc1nc2ccc(S(=O)(=O)N3CCOCC3)cc2[nH]1,-56,/,.,.,.
O=S(=O)(c1ccc2c(c1)OCCO2)N1CCN(S(=O)(=O)c2ccc(Cl)cc2F)CC1,/,.,.,/,.
COCCC(=O)N1CCC(Oc2ccc(C(=O)N(C)CCCC3CCCC3)cc2)CC1,?,-32.6,.,.,.
CCOC(=O)c1c(C)[nH]c(C)c1C(=O)COC(=O)c1cccs1,.,/,/,.,/
Cc1ccccc1CS(=O)(=O)CCC(=O)NCCN1CCN(c2cccc(Cl)c2)CC1,-54,-32,.,.,.
O=[N+]([O-])c1ccc(N/N=C2\CC3CC=CC23)c([N+](=O)[O-])c1 (centres undefined),.,.,.,.,.
COC(=O)c1cc([N+](=O)[O-])ccc1N1CCN(Cc2ccccc2)CC1,-52,.,.,.,.
N/C(=N\OC(=O)c1ccccc1)c1cccnc1,.,-50,.,.,.
COc1ccccc1CC(=O)N(Cc1ccccc1)c1cccc(C)c1,.,-31,.,.,.
CCN(CC)C(=O)c1sc2nc(-c3cccs3)cc(-c3ccc(Cl)cc3)c2c1N,.,.,.,.,55
CC1CCC/C(=N/Nc2ccc([N+](=O)[O-])cc2[N+](=O)[O-])C1 (centres undefined),.,-32,.,.,.
Clc1ccc(CN2CCCCCCC2)cc1Cl,-90.5,.,.,.,.
O=C(NC1CCS(=O)(=O)C1)C1C2CC3CC(C2)CC1C3 (centres undefined),.,.,.,.,.
O=C(COC(=O)CNC(=O)C1CCCCC1)Nc1ccccc1,.,/,/,.,/
CCOc1ccccc1/C=N/NC(=O)Cc1csc(Nc2cccc(C(F)(F)F)c2)n1,.,.,.,.,.
COc1cc(C(=O)NCCOc2ccc(F)cc2)c(Br)c(OC)c1OC,.,-55,.,.,.
CC(=O)Nc1ccc(NS(=O)(=O)c2cccc3nonc23)cc1,.,.,.,.,.
COc1ccc(NC(=S)NCc2cccnc2)cc1,.,-31,.,.,.
O=C(Nc1nnc(S(=O)(=O)N2CCCc3ccccc32)s1)c1ccccc1Cl,/,.,.,.,.
Cc1ccc(S(=O)(=O)N2CCOCC2)cc1NC(=O)CSc1nnnn1C,.,-35,.,.,.
SMILES,DRD3 antagonist,D1 antagonist,D1 PAM,D3 ag,D1 ag
CN(C)C(=O)CNC(=O)Cc1ccccc1,/,/,/,.,/
FC(F)(F)c1cc(Cc2nc3ccccc3n2C(CCc2ccccc2)c2nc3ccccc3[nH]2)cc(C(F)(F)F)c1 (centres undefined),.,/,/,.,/
COc1ccc(C(C(=O)NC2CCCCC2)N(Cc2ccco2)C(=O)c2snc(C(N)=O)c2N)cc1 (centres undefined),.,.,.,.,.
CCN(CC(=O)Nc1ccccc1C(F)(F)F)C(=O)CN1C(=O)NC(C)(c2ccc3ccccc3c2)C1=O (centres undefined),.,/,/,.,/
CCc1ccc(S(=O)(=O)Nc2ccc(Br)cn2)cc1,.,-30,.,.,.
COc1cc(NC(=O)C2CSC3(C)CCC(=O)N23)c(OC)cc1Cl (centres undefined),.,.,.,.,.
O=C(CN1CCCCCC1)Nc1ccc(Br)cc1,-114.0,.,.,.,.
O=C1C(Cl)=C(NCCCO)C(=O)c2ccccc21,.,.,.,.,.
NS(=O)(=O)c1ccc(Nc2nc(-c3ccc4ccccc4c3)cs2)cc1,.,.,.,.,.
CCOC(=O)c1sc(NC(=O)/C=C/c2cnn(CC)c2C)c(C(=O)OCC)c1C,.,-60.0,.,35.6,.
COc1cccc(OCc2cc(C(=O)N(C)CCOc3ccc(C)cc3)no2)c1,.,.,.,.,.
CCOC(=O)Cn1nc(C)n(-c2ccc(Cl)cc2)c1=O,.,/,.,.,.
O=C1c2ccccc2S(=O)(=O)N1Cc1nnc(-c2ccccc2Br)o1,.,.,.,.,.
CN(C1CCCCC1)S(=O)(=O)c1ccc2c(c1)c(=O)c(C(=O)NCCc1ccc(Cl)cc1)cn2C,/,.,.,.,.
CN(C)S(=O)(=O)c1cccc(NC(=O)Cc2ccc(Cl)cc2)c1,.,-31.9,.,.,.
C=CCc1ccc(OCCOCCN(C)C)c(OC)c1,-71,.,.,.,.
Cc1ccccc1CN1CCN(CC(=O)NCCCN2CCN(c3ccc(F)cc3)CC2)C1=O,?,-65,.,.,.
COc1ccc2nc(SCC(=O)N3CCN(c4ccc(F)cc4)CC3)c(C#N)cc2c1,-58,.,.,.,.
COc1ccc(-n2c(/C=C/c3c(C)[nH]c4ccccc34)nc3ccccc3c2=O)cc1,/,-57,.,.,.
O=[N+]([O-])c1cc2c(cc1CN1CCN(c3ccccc3F)CC1)OCO2,-52.1,.,.,.,.
COc1ccc(NC(=O)c2oc3ccc4c(c3c2C)C(=O)CC(C)(C)O4)cc1OC,/,.,.,.,.
O=C(Nc1ccc2c(c1)OCO2)N1CCN(c2ccccc2)CC1,.,.,.,.,.
Cc1cccc(-c2noc(-c3ccc4c(c3)OCO4)n2)c1,.,-45,.,.,.
O=NN(CC(=O)NNc1ccccc1)CC(=O)NNc1ccccc1,.,/,/,.,/
CN(C)S(=O)(=O)c1ccc(Cl)c(NC(=O)COC(=O)c2cc(-c3ccccc3)nc3ccccc23)c1,.,.,.,36,.
SMILES,DRD3 antagonist,D1 antagonist,D1 PAM,D3 ag,D1 ag
COc1cccc(CNC(=O)c2ccc3nc(CCc4ccccc4)oc3c2)c1OC,/,-31.9,.,.,48.3
CCOc1ccc(CCNC(=O)Cn2nc(CC)n3c(cc4ccccc43)c2=O)cc1,/,-43.0,.,.,.
CN(Cc1nc2ccccc2c(=O)[nH]1)C(=O)c1ccccc1OCc1ccc(Cl)cc1,.,-32,.,.,.
O=C(Nc1ccccc1)Nc1nnc([C@H]2C[C@H](O)[C@@H](CO)O2)s1,.,/,/,.,/
O=C(c1ccco1)N1CCN(S(=O)(=O)c2ccc([N+](=O)[O-])cc2)CC1,.,-33.8,.,.,.
CCOC(=O)c1c(NC(=O)/C=C/c2ccc(C)cc2)sc(C(C)=O)c1C,/,-32.0,.,.,.
CC1Oc2ccccc2C=C1/C=N/NC(=O)c1ccccc1O (centres undefined),.,-40,.,.,.
CC(C)CCNC(=O)CCCN1C(=O)c2ccccc2Sc2ncccc21,/,.,.,.,.
